Hit rate of the full screen: of about 3,200 compounds, about 2,900 (91%) were called active.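 Rule for the calls: active = EC50 no more than a set limit of log units above the highest dose; inactive = the rest.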 The set was probably picked from earlier hits. Some of the results follow. Results with a measured potency or affinity are listed apart.

This assay can be described thus: SKKanGAS survival reduction under kanamycin, dose response, streptokinase promoter inhibitor project, SKKanGAS strain, luminescence, dose confirmation (AID 1902).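 Note: lower survival reflects blocked streptokinase promoter driving kanamycin resistance gene; 0% = DMSO median and -100% = tetracycline positive control median.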 Conditions: S. pyogenes SKKanGAS, BacTiterGlo, 6 h; at 15 µM (top of the series).
`N#C/C(=C\c1ccc(/C=C(/C#N)c2nn(CCO)c(N)c2C#N)cc1)c1nn(CCO)c(N)c1C#N`: the activity change, negative = inhibition was -60.6% (active).

The record behind these values is PubChem BioAssay AID1902 (Broad Institute, 2009).
